S aureus helic: blocks Staphylococcus aureus DNA helicase; purified S. aureus helicase, fluorescence unwinding assay; AID 485395; inhibition, % (no concentration beside the values); hit rate 0.05% among 120,000; in the data active = inhibition above about 25%, passing the limit was not always enough;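 also: 0% = mean of negative control wells and 100% = mean of positive control wells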
HCMV UL50-53 inh: cytomegalovirus nuclear egress complex inhibition. HTRF UL50-UL53 interaction, normalized percent inhibition. inhibition, % (no concentration beside the values). hit rate 0.15% among 190,000. AID 1918969; in the data active = inhibition above about 27%, passing the limit was not always enough
Sa growth 42C: blocks Staphylococcus aureus growth. S. aureus RN4220 growth, OD600, 20 h, 42 °C; hits give low values. relative growth, % (test concentration not listed). hit rate 0.53% among 170,000;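 active = relative growth at most 50% at the other temperature and 20+ points below 30 °C, or under 10% at both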
Active calls of the source: *; x = not tested or not shown. This excerpt belongs to a sample that is enriched for hits.

SMILES | S aureus helic | HCMV UL50-53 inh | Sa growth 42C
O=S(=O)(c1ccc(Cl)cc1)C(F)(F)F | -1 | 10 | 97
CC1(C(=O)NCc2ccccc2)CCN(C(=O)c2cccc(Cl)c2)CC1 | x | 10 | x
FC(F)(F)c1ccc2nc(SCc3ccc(Br)cc3)[nH]c2c1 | x | 9 | 6.8*
COC(=O)[C@@H]1CC(=O)O[C@H](C)C/C=C/C=C/[C@H](O)[C@H](C)C[C@H](CC=O)[C@H](OC2O[C@H](C)[C@@H](OC3C[C@@](C)(O)[C@@H](OC(=O)CC(C)C)[C@H](C)O3)[C@H](N(C)C)[C@H]2O)[C@H]1OC (stereo partly specified) | x | -53 | -0.6*
CCOC(=O)c1ccc(N2C(=O)CSCC2=O)cc1 | x | 2 | 102
CCOC(=O)c1cc2ncc(C(F)(F)F)cc2s1 | x | -21 | 93
COc1cc2nc(N(C)C)nc(N)c2cc1OC | 44* | -17 | 88
N#Cc1ccc(NC(=O)COC(=O)c2cccc(F)c2)cc1 | 10 | -4 | 90
CCOC(=O)c1cc(-c2csc(Nc3ccc(C)cc3)n2)on1 | -5 | -14 | 101
COc1ccc(-c2cc(C(=O)Oc3ccc(C)c(C)c3)no2)cc1 | x | -10 | x
O=C(O)C1C2C=CC(C2)C1C(=O)NCC1CCCCC1 (stereo unspecified) | -18 | -4 | 110
Cc1cc(Oc2ccc3oc4ccccc4c3c2)n2ncnc2n1 | -1 | -12 | 105
COC(=O)c1ccc(COc2c(I)cc(Cl)c3cccnc23)o1 | 23 | -11 | 84
NNC(=O)c1cc2ncc(C(F)(F)F)cc2s1 | 29 | -30 | 0.0*
CCc1ccccc1-n1c(=O)oc2ccc(Cl)cc2c1=O | -17 | -27 | -0.8*
CC1c2cccc(O)c2C(O)=C2C(=O)[C@]3(O)C(O)=C(C(N)=O)C(=O)[C@@H](N(C)C)[C@@H]3C[C@@H]21 (stereo partly specified) | x | -70 | x
CCOC(=O)c1ccc(N=Nc2ccc(O)c(CC(=O)O)c2)cc1 | x | -35 | x
CCOc1ccc2c(c1)NC(c1ccccc1)=NC(c1ccc(F)cc1)=N2 | x | 5 | x
CN1/C(=C/c2cccc[n+]2C)C=Cc2ccccc21 | 54* | x | 69
Cc1cc2ccccn2c1C(=O)Nc1ccccc1 | -4 | -7 | 87
CC(C)CS(=O)(=O)c1oc(-c2cccs2)nc1S(=O)(=O)c1ccccc1 | 22 | -20 | 23*
CS(=O)(=O)CCC(C(=O)Oc1cccc2cccnc12)N1C(=O)c2ccccc2C1=O (stereo unspecified) | 12 | -11 | 0.7*
CCNC(=O)N1CCCC(c2cccc(C(=O)NCCC3=CCCCC3)c2)C1 (stereo unspecified) | x | -15 | x
COc1cccc(NC(=O)N2CCNCC2)c1 | -18 | -7 | 110
Cc1cc(Nc2ccc(F)cc2)nc(-n2nc(C)cc2C)n1 | x | x | 2.5*
SMILES | S aureus helic | HCMV UL50-53 inh | Sa growth 42C
CCOc1ccccc1NC(=O)c1cn(C2CCCCC2)c(=O)c2c1c1ccccc1n2C | x | 54* | 103
Cc1cc(C(=O)NN=C2CCCC2)c(C)n1-c1ccccc1 | -16 | -2 | 103
CN(Cc1nc(-c2ccccc2)no1)C(=O)CSc1ccccc1 | -1 | -27 | 105
Cc1cc(=S)nc(C(C)C)[nH]1 | -6 | -1 | 28*
CC1(C)S[C@@H]2C(NC(=O)C(N)c3ccc(O)cc3)C(=O)N2C1C(=O)O (stereo partly specified) | x | 13 | x
CN(CCC#N)C(=O)c1cc(-c2cccs2)nc2ccccc12 | -19 | -2 | 94
COc1cc(C(=O)N=C2C(C)=CC(=O)C=C2C)cc(OC)c1OC | 1 | x | -0.6*
N#Cc1ccc(COC(=O)c2ccc3c(c2)NC(=O)C2CCCN32)cc1 (stereo unspecified) | 13 | -5 | 87
N#Cc1c(N)nc(SCC(=O)c2ccc(Br)cc2)c(C#N)c1-c1ccc(O)cc1 | x | 9 | x
Cc1c(C(=O)Nc2ccc(N3CC(C)OC(C)C3)nc2)cccc1-c1ccc(OC(F)(F)F)cc1 (stereo unspecified) | x | -4 | x
Cc1cc(C)[nH]c(=S)n1 | -4 | -17 | 77
C/C(N)=C(/C#N)C(=O)CSc1nnc(SCC(=O)/C(C#N)=C(\C)N)s1 | 3 | -6 | 82
O=C(O)c1cnn2c(-c3ccc4c(c3)OCO4)ccnc12 | x | -65 | x
COc1ccc(-c2cn3c(n2)CCC3)cc1 | -14 | 19 | 97
CCS(=O)(=O)c1ccc(-c2cccc(NC(=O)c3ccccc3C)c2)nn1 | x | -21 | x
Cc1ccc(CN(C)c2nc(-c3cccnc3)nc3sc4c(c23)CCCC4)o1 | -6 | -31 | 2.1*
O=C1CSCC(=O)N1c1ccc(Cl)cc1 | -3 | -25 | 100
CN(C)CCCNCc1cccn1C | 13 | 33* | 107
NC[C@H]1O[C@H](OC2[C@@H](N)C[C@@H](N)[C@H](O[C@H]3O[C@H](CO)[C@@H](O)[C@H](N)[C@H]3O)[C@H]2O)[C@H](O)[C@@H](O)[C@@H]1O (stereo partly specified) | x | 7 | 99
Cc1c(C)c(C)c(C#CCO)c(C)c1C | -13 | -26 | 3.2*
CN1c2ccc(Cl)cc2-c2nc(SCC(=O)NC3CCCCC3)ncc2S1(=O)=O | x | -17 | x
COc1ccc(-c2c(C)c3ccccc3oc2=O)cc1 | -11 | -2 | 99
COc1ccc(C(=O)N2CCN(S(=O)(=O)c3ccc4c(c3)NC(=O)CO4)CC2)c(OC)c1 | x | -28 | x
